# Results filed as inconclusive are left out. Entries that show only a call come without a potency. Active and inactive are the calls of the source. The call rests on the fitted dose curve; in most records, active means well fitted inhibition curve with a large enough effect in the repeat runs; inconclusive means weak or mixed curves; inactive means flat fitted curve, though single readings scatter.
# Target: Voltage-gated inwardly rectifying potassium channel KCNH2 (Homo sapiens) (UniProt Q12809)
# Assay: Human Ether-a-go-go-Related Gene (hERG) channel small molecule antagonists: fluorescence cell-based qHTS assay (AID 1671200); further: nearly all actives have a fitted effect of over 50% in size;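 on activity change, negative = inhibition: hERG-expressing U2OS cells given a thallium stimulus after FluxOR II dye loading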
# Settings: hERG-U2OS cells, FluxOR thallium flux fluorescence; series mostly up to 76.8 µM
# In short: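 Quantitative HTS in hERG-U2OS cells: thallium entry through the channel reports activity, read as continuous 480/540 nm fluorescence over 2 min after stimulus addition.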
# Potency means the concentration at half of the fitted maximal effect.
# Sequence of Voltage-gated inwardly rectifying potassium channel KCNH2 (Homo sapiens) (Q12809 whole entry, looked up): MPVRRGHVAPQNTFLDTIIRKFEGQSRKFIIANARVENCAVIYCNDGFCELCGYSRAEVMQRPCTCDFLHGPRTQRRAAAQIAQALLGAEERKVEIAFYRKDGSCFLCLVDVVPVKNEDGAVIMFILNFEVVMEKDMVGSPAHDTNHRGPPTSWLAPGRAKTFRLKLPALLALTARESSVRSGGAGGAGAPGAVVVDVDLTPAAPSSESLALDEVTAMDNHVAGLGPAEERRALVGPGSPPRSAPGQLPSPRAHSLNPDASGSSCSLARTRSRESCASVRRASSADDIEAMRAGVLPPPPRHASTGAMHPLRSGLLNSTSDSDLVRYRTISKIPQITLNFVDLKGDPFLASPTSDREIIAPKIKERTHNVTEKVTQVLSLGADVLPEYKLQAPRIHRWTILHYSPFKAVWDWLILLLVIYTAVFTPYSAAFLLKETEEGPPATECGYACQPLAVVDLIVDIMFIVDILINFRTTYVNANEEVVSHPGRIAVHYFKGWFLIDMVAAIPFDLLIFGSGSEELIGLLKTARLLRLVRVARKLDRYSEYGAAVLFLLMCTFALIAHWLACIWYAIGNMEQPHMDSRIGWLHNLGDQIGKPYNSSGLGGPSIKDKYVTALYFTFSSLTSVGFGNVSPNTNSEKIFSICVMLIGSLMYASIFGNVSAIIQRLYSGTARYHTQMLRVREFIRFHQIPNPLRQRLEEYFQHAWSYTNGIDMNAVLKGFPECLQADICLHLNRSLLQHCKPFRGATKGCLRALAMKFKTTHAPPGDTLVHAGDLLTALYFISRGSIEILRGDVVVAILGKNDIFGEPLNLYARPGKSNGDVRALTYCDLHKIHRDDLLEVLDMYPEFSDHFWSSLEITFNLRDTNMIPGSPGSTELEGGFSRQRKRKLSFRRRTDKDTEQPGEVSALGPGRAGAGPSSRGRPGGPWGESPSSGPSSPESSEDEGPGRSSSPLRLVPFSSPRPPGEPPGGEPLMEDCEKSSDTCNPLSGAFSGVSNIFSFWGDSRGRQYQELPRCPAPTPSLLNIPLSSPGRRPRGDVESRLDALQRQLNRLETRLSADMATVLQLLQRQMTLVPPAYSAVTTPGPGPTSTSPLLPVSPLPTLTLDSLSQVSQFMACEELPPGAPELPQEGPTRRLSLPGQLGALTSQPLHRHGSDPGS
SMILES,Potency,"activity change, negative = inhibition"
Clc1ccc2nsnc2c1NC1=NCCN1,inactive,–
CCCCc1oc2ccc(NS(C)(=O)=O)cc2c1C(=O)c1ccc(OCCCN(CCCC)CCCC)cc1,0.848 µM (active),–
CCCCCCCC[N+](CCCCCCCC)(CCCCCCCC)CCCCCCCC,0.69 µM (active),–
CCOC(=O)c1nc(C(Cl)(Cl)Cl)n(-c2ccc(Cl)cc2Cl)n1,49 µM (active),–
CCCCCCCCS(=O)C(C)Cc1ccc2c(c1)OCO2 (centres undefined),35.4 µM (active),–
CCCCCCCCCCCCCCCS(=O)(=O)Oc1ccccc1,inactive,–
O=S1(=O)CC(Cl)(Cl)C(Cl)(Cl)C1,inactive,–
Cc1[nH]nc2c1N=C(c1ccccc1Cl)c1cc([N+](=O)[O-])ccc1N2,8.71 µM (active),–
CCN(C(=O)c1cc(C)cc(OC[C@H](C)Nc2ccncc2)c1)C(C)C,17.2 µM (active),–
Cc1cccc2c1cc1ccc3cccc4ccc2c1c34,inactive,–
NNC(=O)c1cccc(C(=O)NN)c1,inactive,–
[O-][n+]1ccccc1SSc1cccc[n+]1[O-],–,14% [at 15.8 µM] (inactive)
Oc1ccc(N=Nc2ccccc2)cc1,inactive,–
O=C1c2ccccc2Cc2ccccc21,inactive,–
CC(C)(C)C1CCC(CC2=C(O)c3ccccc3C(=O)C2=O)CC1 (centres undefined),inactive,–
Cc1cc(N)c(S(=O)(=O)O)cc1Cl,inactive,–
O=C1C=CC(=O)N1c1ccc(Cc2ccc(N3C(=O)C=CC3=O)cc2)cc1,34.7 µM (active),–
O=[N+]([O-])c1ccccc1Nc1ccccc1,54.6 µM (active),–
O=C(OCC(COC(=O)c1ccccc1)(COC(=O)c1ccccc1)COC(=O)c1ccccc1)c1ccccc1,inactive,–

# Source: PubChem BioAssay (Tox21)
